{"source": "PubChem BioAssay (NCATS)", "note": "Unmarked numbers belong to inactive results. The source made the active and inactive calls. Calls come from the whole dose curve; as a rule, active = well fitted inhibition curve with a large enough effect; inconclusive = small, poorly fitted or top-dose-only effect; inactive = flat fitted curve, though single readings scatter. Potency is the fitted concentration of half-maximal effect."}
{"target": "Luciferin 4-monooxygenase (Photinus pyralis) (UniProt P08659)", "test": "Primary firefly luciferase (FLuc) qHTS assay for identification of artifact compounds. (AID 1845220); note: nearly all actives have a fitted effect of over 60% in size", "conditions": "purified firefly luciferase, luminescence, 5 min; series mostly up to 54.1 µM; activity change, negative = inhibition: at the top concentration", "text": "PI: Alexander Tropsha Ph.D.\nUNC Eshelman School of Pharmacy\nUniversity of North Carolina, Chapel Hill, North Carolina\nHits from high-throughput screening (HTS) of chemical libraries are often false positives due to their interference with the assay detection technology. In response to this problem, we generated the largest publicly available library of chemical liabilities and developed a free webtool to predict HTS artifacts, both of which are described herein. More specifically, we generated, curated, and integrated HTS datasets for thiol reactivity, redox activity, and luciferase (firefly and nano) activity. Using these curated datasets, we developed and validated several Quantitative Structure-Interference Relationship (QSIR) models to predict nuisance behavior. […] These models were employed for virtual profiling of the National Center for Advancing Translational Science's (NCATS) in-house library, and 256 compounds for each assay were selected for the experimental validation of nuisance behavior. The BA for these external predictions ranged from 58 to 78% for compounds within the applicability domains of the models. […] The models developed in this study, along with aggregation models previously developed by our group (SCAM Detective) were implemented in \"Liability Predictor,\" an online tool which may be used as part of chemical library design or for triaging HTS hits. Both the models and the curated datasets are publicly available at https://liability.mml.unc.edu/.\nSEQUENCE No. (e.g., 1, 2, 3, etc.); […] (e.g., Cells, Incubation, Reagent, etc.); VALUE; DESCRIPTION.\n1; Reagent; 3 uL; Luciferase substrate mixture.\n2; Compounds and control; 16 nL; Kalypsis pin tool (Wako USA) equipped with a 1536-well pin head.\n4; Reagent; 1 uL; Luciferase enzyme.\n6; Detection; Luminescence, ViewLux microplate reader.\nNOTES (numbers refer to Sequence numbers above)\n1. 3 uL of luciferase substrate mixture containing D-luciferin and ATP (final concentrations of 10 uM and 10 uM, respectively) in assay buffer (10 mM Mg-acetate, 0.01% Tween-20, 0.05% bovine serum albumin, 50 mM Tris acetate, pH 7.6) was dispensed into all wells of a 1536-well assay plate (solid-bottom white plate; Greiner Bio One, Monroe, NC).\n2. A Wako Pin-tool (Wako Automation, Richmond, VA) was used to transfer 16 nL of compounds (consisting of 7-plates in qHTS format, final concentration range 18.3 nM to 114 uM) or control PTC124 (final concentration range 1.22 nM to 40 uM).\n3. 15 min. incubation at room temperature protected from light.\n4. 1 uL of luciferase enzyme (final concentration 10 nM, Photinus pyralis luciferase) or buffer was dispensed for a final assay volume of 4 uL.\n5. Plates were centrifuged (121xg, 15 seconds) and incubated for 5 minutes.\n6. Samples were read for luminescence on a ViewLux CCD imager (PerkinElmer). Data were normalized to no-enzyme (0% activity) and no-inhibitor (DMSO; 100%) controls and the resulting percent inhibition data were fitted to a 4-parameter Hill equation using NCATS in-house software."}
{"smiles": "C/C=C(\\C)C(=O)O[C@H]1[C@H](OC(C)=O)[C@]2(CO)[C@H](O)[C@H](O)[C@]3(C)C(=CCC4[C@@]5(C)CC[C@H](O[C@@H]6O[C@H](C(=O)O)[C@@H](O)[C@H](O[C@@H]7OC[C@H](O)[C@H](O[C@@H]8OC[C@H](O)[C@H](O)[C@H]8O)[C@H]7O)[C@H]6O[C@@H]6O[C@H](CO)[C@@H](O)[C@H](O)[C@H]6O)C(C)(C)C5CC[C@]43C)[C@@H]2CC1(C)C", "note": "(stereo not given in full)", "outcome": "inactive [at 11.6 µM]"}
{"smiles": "O=C(N1CCOCC1)N1CCN(c2ccc(Cl)cc2)CC1", "outcome": "inactive"}
{"smiles": "C=CC(C)(O)CC/C=C(\\C)C(=O)O[C@H]1[C@H](O)[C@@H](CO)O[C@@H](OC(=O)[C@]23CCC(C)(C)CC2C2=CCC4[C@@]5(C)CC[C@H](O[C@@H]6O[C@H](CO[C@@H]7OC[C@H](O)[C@H](O)[C@H]7O[C@@H]7OC[C@@H](O)[C@H](O)[C@H]7O)[C@@H](O)[C@H](O)[C@H]6O)C(C)(C)C5CC[C@@]4(C)[C@]2(C)CC3)[C@@H]1OC1OC(C)C(O[C@@H]2OC[C@@H](O)[C@H](O[C@@H]3OC[C@@H](O)[C@H](O)[C@H]3O)[C@H]2O)C(O)C1O", "note": "(stereo not given in full)", "outcome": "inactive [at 11.6 µM]"}
{"smiles": "CCCCCOc1cc2c(cc1-c1cc(/C=C/C(=O)O)ccc1O)C(C)(C)CCC2(C)C", "outcome": "inactive"}
{"smiles": "CN1[C@@H]2CC[C@H]1CC(OC(=O)C1C=Nc3ccccc31)C2", "note": "(stereo not given in full)", "activity change, negative = inhibition": "1.68%"}
{"smiles": "CO[C@H]1[C@H](O)[C@H](O[C@H]2CC[C@]3(C)C4CC[C@]5(C)[C@H](C6=CC(=O)OC6)CC[C@]5(O)C4CC[C@@H]3C2)O[C@@H](C)[C@@H]1O", "note": "(stereo not given in full)", "Potency": "7.38 µM (active)"}
{"smiles": "CN(C(=O)Cc1ccccc1)C(CN1CCCC1)c1ccccc1", "note": "(stereo not given)", "outcome": "inactive"}
{"smiles": "CC(=O)OC1CC(O)C(C)(C)C2CC(OC(C)=O)C3(C)C(CCC4(C)C(c5ccoc5)C(=O)C5OC543)C12C", "note": "(stereo not given)", "outcome": "inactive [at 25.7 µM]"}
{"smiles": "C[C@@H]1C(=O)O[C@H]2[C@H](O)[C@@]34[C@@H]5OC(=O)[C@@]3(O[C@@H]3OC(=O)[C@@H](O)[C@@]34[C@H](C(C)(C)C)[C@H]5O)[C@@]12O", "outcome": "inactive [at 25.7 µM]"}
{"smiles": "CC(C)(O)[C@H]1O[C@H]2CC[C@@]3(C)[C@@](O)(CC[C@H]4Cc5c([nH]c6ccccc56)[C@@]43C)C2=CC1=O", "activity change, negative = inhibition": "-2.45% [at 25.7 µM]"}
{"smiles": "C/C=C(\\C)C(=O)OC1CC2C(C)(C)OC(=O)CC(OC(C)=O)C2(C)C2CC(OC(=O)C(C)C)C3(C)C(c4ccoc4)CC4OC43C12C", "note": "(stereo not given)", "outcome": "inactive [at 25.7 µM]"}
{"smiles": "CN1[C@H]2C[C@H](OC(=O)[C@H](CO)c3ccccc3)C[C@@H]1[C@@H](O)C2", "outcome": "inactive"}
{"smiles": "C=C[C@H]1CN2CC[C@H]1C[C@@H]2[C@@H](O)c1ccnc2ccccc12", "activity change, negative = inhibition": "-9.08%"}
{"smiles": "CN1CCCC1CCOC(c1cc2nccc(C(=O)O)c2[nH]1)c1ccccc1Cl", "note": "(stereo not given)", "activity change, negative = inhibition": "0.833%"}
{"smiles": "CC(N)Cc1c[nH]c2ccccc12", "note": "(stereo not given)", "activity change, negative = inhibition": "1.15%"}
{"smiles": "COC(=O)C12C(=O)C(C)(O)C(=O)C1(C)C(C)=CC1C34CCC(OC3=O)C(C)(CO)C4CCC12C", "note": "(stereo not given)", "activity change, negative = inhibition": "3.71% [at 25.7 µM]"}
{"smiles": "COc1c(C(C)C)cc2c(c1O)[C@@]1(C(=O)O)CCCC(C)(C)C1CC2", "note": "(stereo not given in full)", "activity change, negative = inhibition": "0.197%"}
{"smiles": "CC(=O)O[C@H]1C[C@@H](OC(C)=O)C(C)(C)C2C[C@@H](O)[C@]3(C)C(CC[C@@]4(C)[C@H](C5=CC(=O)OC5O)C[C@H]5O[C@]543)[C@]21C", "note": "(stereo not given in full)", "activity change, negative = inhibition": "1.47% [at 25.7 µM]"}
{"smiles": "C=C(CO)C(=O)O[C@H]1C/C(C)=C/CC/C(CO)=C/[C@H]2OC(=O)C(=C)[C@H]12", "outcome": "inactive"}
{"smiles": "CC1=C2C[C@H]3[C@@H](CC=C4C[C@@H](O)CC[C@@]43C)[C@@H]2CC[C@]12O[C@@H]1C[C@H](C)CN[C@H]1[C@H]2C", "outcome": "inactive"}
{"smiles": "CN1C(=O)N(c2ccc(C#N)c(C(F)(F)F)c2)C(=O)[C@]1(CO)c1ccccc1", "outcome": "inactive"}
{"smiles": "COC1CC(OC2CCC3(C)C(=CCC4C3CCC3(C)C(C(C)OC5OC(COC6OC(CO)C(O)C(O)C6O)C(O)C(O)C5O)CCC43O)C2)OC(C)C1OC1OC(C)C(O)C(OC)C1O", "note": "(stereo not given)", "outcome": "inactive [at 11.6 µM]"}
{"smiles": "C=C1[C@@H]2CC[C@@]3(C)[C@H](c4ccoc4)OC(=O)C[C@]13O[C@H]1CC(=O)C(C)(C)[C@H](C(OC(C)=O)C(=O)OC)[C@]12C", "note": "(stereo not given in full)", "activity change, negative = inhibition": "1.19% [at 25.7 µM]"}
{"smiles": "CCCN1CCO[C@H]2c3cc(O)ccc3OC[C@@H]21", "outcome": "inactive"}
{"smiles": "CC1C/C=C/C(O)C(O)CC/C=C/c2cc(O)cc(O)c2C(=O)O1", "note": "(stereo not given)", "outcome": "inactive"}
{"smiles": "CCC(C)(OC(C)=O)C(=O)O[C@H]1[C@H](OC(C)=O)C[C@@H]2[C@@](C)([C@@H]3C[C@H]4C=CO[C@H]4O3)[C@H](C)C[C@H](OC(C)=O)[C@@]2(COC(C)=O)[C@@]12CO2", "note": "(stereo not given in full)", "activity change, negative = inhibition": "1.69% [at 25.7 µM]"}
{"smiles": "CC[C@H]1CN2CC[C@H]1C[C@H]2[C@H](O)c1ccnc2ccc(OC)cc12", "activity change, negative = inhibition": "0.0031%"}
{"smiles": "C[C@@](O)(COc1ccc(C#N)cc1)C(=O)Nc1ccc(C#N)c(C(F)(F)F)c1", "outcome": "inactive"}
{"smiles": "C[C@]12CC[C@H]3[C@@H]([C@H](O)CC4=CC(=O)CC[C@@]43C)[C@@H]1CC[C@@H]2O", "activity change, negative = inhibition": "-1.13%"}
{"smiles": "C/C=C(\\C)C(=O)OC1CC2C(CC=C3CC(OC4CC(OC)C(OC5CC(OC)C(OC6OC(C)C(OC7OC(CO)C(O)C(O)C7O)C(OC)C6O)C(C)O5)C(C)O4)CCC32C)C2(O)CCC(C(C)=O)C12C", "note": "(stereo not given)", "outcome": "inactive [at 11.6 µM]"}
{"smiles": "Cc1cn(C[C@H](N)C(=O)O)c(=O)n(Cc2cc(-c3ccccc3)sc2C(=O)O)c1=O", "activity change, negative = inhibition": "0.0772%"}
{"smiles": "Cn1ncnc1COc1nn2c(-c3c(F)cccc3F)nnc2cc1C1CCC1", "outcome": "inactive"}
{"smiles": "C[C@@]1(C(=O)O)CC[C@]2(C)CC[C@]3(C)C4=CC(=O)c5cc(O)c(O)cc5[C@]4(C)CC[C@@]3(C)[C@@H]2C1", "outcome": "inactive [at 25.7 µM]"}
{"smiles": "CCCCCCn1c(=O)c(C(=O)Nc2ccc(C(=O)OCCC)cc2)c(O)c2ccccc21", "activity change, negative = inhibition": "0.207% [at 11.6 µM]"}
{"smiles": "COC1C(O)C(C)OC(OC2C(CO)O[C@@H](O[C@@H]3CC4CCC5C(CC[C@]6(C)[C@@H](C7=CC(=O)OC7)CC[C@]56O)[C@@]4(C)[C@H](O)C3)C(O)C2O)C1O", "note": "(stereo not given in full)", "activity change, negative = inhibition": "4.82% [at 25.7 µM]"}
{"smiles": "COc1cc2c(cc1OC)[C@@]13CCN4CC5=CCO[C@H]6CC(=O)N2[C@H]1[C@H]6[C@H]5C[C@H]43", "activity change, negative = inhibition": "1.99% [at 25.7 µM]"}
{"smiles": "CC1=CC2/C=C(\\C)CCC(O)C3OC(C)(C)OC3CC(=O)OC23C(=O)NC(CC(C)C)C3C1C", "note": "(stereo not given)", "outcome": "inactive [at 25.7 µM]"}
{"smiles": "Cc1cccc(NC(=O)N[C@@H]2N=C(c3ccccc3)c3ccccc3N(C)C2=O)c1", "activity change, negative = inhibition": "4.84%"}
{"smiles": "O=C(O)c1ccnc2cc(C(OCCN3CCCCC3)c3ccccc3Cl)[nH]c12", "note": "(stereo not given)", "outcome": "inactive"}
{"smiles": "CCN1CC2(COC)C3[C@@H](OC)C4C1C3(C1C[C@]3(O)[C@H](OC(=O)c5ccccc5)C1[C@]4(OC(C)=O)[C@@H](O)[C@@H]3OC)[C@H](OC)C[C@H]2O", "note": "(stereo not given in full)", "activity change, negative = inhibition": "2.26%"}
